# Measurements: PubChem BioAssay
# Unmarked numbers belong to inactive results. Active and inactive are the calls of the source.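 How the source made its calls: active means normalized viability below 100% at a tested concentration; inactive means the rest.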
# Experiment: ovarian cancer cell viability with rucaparib, profiling panel, oncology-focused library, rucaparib conditional (AID 1508598)
# Conditions: patient-derived ovarian cancer cells, CellTiter-Glo viability, 144 h; at 0.000305 µM; OCI-C5x cells; without rucaparib; hits give low values
row,SMILES,viability
1,CCOC(=O)NCCCC(=O)NCCc1ccccc1,98.5% (active)
2,C[C@@]1(c2nc3c(C(N)=O)cccc3[nH]2)CCCN1,110%
3,Cc1ccc(NC(=O)c2ccc(CN3CCN(C)CC3)cc2)cc1Nc1nc(-c2cccnc2)cs1,124%
4,C[C@]12CC[C@H]3c4ccc(O)cc4CC[C@H]3[C@@H]1CCC2=O,116%
5,O=C(NCC1(c2nc(-c3ccccc3)cs2)CCOCC1)c1cccc(-c2noc(C(F)(F)F)n2)c1,111%

# Same assay, conditions: patient-derived ovarian cancer cells, CellTiter-Glo viability, 144 h; at 0.000305 µM; OCI-P5x cells; with rucaparib 20 µM; hits give low values; 100% = cells with rucaparib alone
row,SMILES,viability
1,CCOC(=O)NCCCC(=O)NCCc1ccccc1,93.8% (active)
2,C[C@@]1(c2nc3c(C(N)=O)cccc3[nH]2)CCCN1,108%
3,Cc1ccc(NC(=O)c2ccc(CN3CCN(C)CC3)cc2)cc1Nc1nc(-c2cccnc2)cs1,105%
4,C[C@]12CC[C@H]3c4ccc(O)cc4CC[C@H]3[C@@H]1CCC2=O,102%
5,O=C(NCC1(c2nc(-c3ccccc3)cs2)CCOCC1)c1cccc(-c2noc(C(F)(F)F)n2)c1,98.3% (active)

# Same assay, conditions: patient-derived ovarian cancer cells, CellTiter-Glo viability, 144 h; at 0.000305 µM; OCI-P5x cells; without rucaparib; hits give low values
row,SMILES,viability
1,CCOC(=O)NCCCC(=O)NCCc1ccccc1,94.2% (active)
2,C[C@@]1(c2nc3c(C(N)=O)cccc3[nH]2)CCCN1,83.4% (active)
3,Cc1ccc(NC(=O)c2ccc(CN3CCN(C)CC3)cc2)cc1Nc1nc(-c2cccnc2)cs1,93.4% (active)
4,C[C@]12CC[C@H]3c4ccc(O)cc4CC[C@H]3[C@@H]1CCC2=O,111%
5,O=C(NCC1(c2nc(-c3ccccc3)cs2)CCOCC1)c1cccc(-c2noc(C(F)(F)F)n2)c1,94.3% (active)

# Same assay, conditions: patient-derived ovarian cancer cells, CellTiter-Glo viability, 144 h; at 0.00122 µM; OCI-C5x cells; with rucaparib 10 µM; hits give low values; 100% = cells with rucaparib alone
row,SMILES,viability
1,CCOC(=O)NCCCC(=O)NCCc1ccccc1,108%
2,C[C@@]1(c2nc3c(C(N)=O)cccc3[nH]2)CCCN1,114%
3,Cc1ccc(NC(=O)c2ccc(CN3CCN(C)CC3)cc2)cc1Nc1nc(-c2cccnc2)cs1,105%
4,C[C@]12CC[C@H]3c4ccc(O)cc4CC[C@H]3[C@@H]1CCC2=O,112%
5,O=C(NCC1(c2nc(-c3ccccc3)cs2)CCOCC1)c1cccc(-c2noc(C(F)(F)F)n2)c1,128%

# Same assay, conditions: patient-derived ovarian cancer cells, CellTiter-Glo viability, 144 h; at 0.00122 µM; OCI-C5x cells; without rucaparib; hits give low values
row,SMILES,viability
1,CCOC(=O)NCCCC(=O)NCCc1ccccc1,102%
2,C[C@@]1(c2nc3c(C(N)=O)cccc3[nH]2)CCCN1,114%
3,Cc1ccc(NC(=O)c2ccc(CN3CCN(C)CC3)cc2)cc1Nc1nc(-c2cccnc2)cs1,120%
4,C[C@]12CC[C@H]3c4ccc(O)cc4CC[C@H]3[C@@H]1CCC2=O,117%
5,O=C(NCC1(c2nc(-c3ccccc3)cs2)CCOCC1)c1cccc(-c2noc(C(F)(F)F)n2)c1,113%
